{
  "source": "the supplement of paper PMC10720658",
  "note": "± gives the standard deviation of the averaged measurements.",
  "data": [
    {"tested_on": "AEK1 (Tb927.3.2440)", "test": "percent reduction in TR-FRET probe signal relative to DMSO control; higher = stronger displacement of ATP-site probe (binding)", "details": "1 µM; incubation time 1 h", "units": {"percent reduction in TR-FRET probe signal": "%"}, "values": [
      {"smiles": "O=C(Nc1cccc(Nc2ncc(Br)c(NCCc3cnc[nH]3)n2)c1)N1CCCC1", "percent reduction in TR-FRET probe signal": "52.9 ± 12"},
      {"smiles": "CC(C)(C)c1cc(/C=C(\\C#N)C(N)=S)cc(C(C)(C)C)c1O", "note": "[Tyrphostin AG 879]", "percent reduction in TR-FRET probe signal": "4.66 ± 0.43"},
      {"smiles": "CS(=O)(=O)CCNCc1ccc(-c2ccc3ncnc(Nc4ccc(OCc5cccc(F)c5)c(Cl)c4)c3c2)o1", "note": "[Lapatinib]", "percent reduction in TR-FRET probe signal": "6.42 ± 9.8"},
      {"smiles": "COc1cc2nccc(Oc3ccc(NC(=O)Nc4cc(C)on4)c(Cl)c3)c2cc1OC", "note": "[Tivozanib (AV-951)]", "percent reduction in TR-FRET probe signal": "-2.48 ± 4.1"},
      {"smiles": "Cc1cc(O)c2c(c1)C(=O)c1cccc(O)c1C2=O", "note": "[Chrysophanic Acid]", "percent reduction in TR-FRET probe signal": "6.22 ± 14"},
      {"smiles": "CC(=O)Nc1cccc(-n2c(=O)n(C3CC3)c(=O)c3c(Nc4ccc(I)cc4F)n(C)c(=O)c(C)c32)c1", "percent reduction in TR-FRET probe signal": "4.31 ± 12"},
      {"smiles": "COc1ncc(-c2cc(-c3ncc(CN4C[C@@H](C)O[C@@H](C)C4)o3)c3cn[nH]c3c2)cc1NS(C)(=O)=O", "percent reduction in TR-FRET probe signal": "-2.16 ± 6.2"},
      {"smiles": "C[C@@H](NC(=O)c1ncnc(N)c1Cl)c1ncc(C(=O)Nc2cc(C(F)(F)F)c(Cl)cn2)s1", "percent reduction in TR-FRET probe signal": "-3.59 ± 11"},
      {"smiles": "CC[C@H](Nc1ncnc2[nH]cnc12)c1nc2cccc(F)c2c(=O)n1-c1ccccc1", "note": "[CAL-101 (Idelalisib, GS-1101)]", "percent reduction in TR-FRET probe signal": "0.66 ± 12"},
      {"smiles": "CCCCCCCCCCCCCCCc1cccc(O)c1C(=O)O", "note": "[Anacardic Acid]", "percent reduction in TR-FRET probe signal": "19.2 ± 19"},
      {"smiles": "Oc1c(F)cc(-c2cnccc2-c2ccc(N3CCOCC3)cc2)cc1F", "percent reduction in TR-FRET probe signal": "8.04 ± 13"},
      {"smiles": "Cc1cc(N2CCOCC2)cc2[nH]c(-c3c(NC[C@@H](O)c4cccc(Cl)c4)cc[nH]c3=O)nc12", "percent reduction in TR-FRET probe signal": "21.7 ± 13"},
      {"smiles": "COc1ccc(-c2ccc3ncc4c(c3c2)n(-c2ccc(N3CCNCC3)c(C(F)(F)F)c2)c(=O)n4C)cn1.O=C(O)/C=C\\C(=O)O", "percent reduction in TR-FRET probe signal": "-5.09 ± 8.7"},
      {"smiles": "CNc1nc(Nc2cn(C(C)(C)C#N)nc2C)ncc1C(F)(F)F", "percent reduction in TR-FRET probe signal": "-10.7 ± 11"},
      {"smiles": "O=c1sn(-c2cccc3ccccc23)c(=O)n1Cc1ccccc1", "note": "[Tideglusib]", "percent reduction in TR-FRET probe signal": "-35 ± 6.7"},
      {"smiles": "COc1ccc(CNC(=O)Nc2ncc([N+](=O)[O-])s2)cc1", "percent reduction in TR-FRET probe signal": "-3.27 ± 4.3"},
      {"smiles": "CO[C@H]1C[C@@H]2CC[C@@H](C)[C@@](O)(O2)C(=O)C(=O)N2CCCC[C@H]2C(=O)O[C@H]([C@H](C)C[C@@H]2CC[C@@H](O)[C@H](OC)C2)CC(=O)[C@H](C)/C=C(\\C)[C@@H](O)[C@@H](OC)C(=O)[C@H](C)C[C@H](C)/C=C/C=C/C=C/1C", "note": "[Rapamycin (Sirolimus)]", "percent reduction in TR-FRET probe signal": "-8.37 ± 4.2"},
      {"smiles": "CCN1CCN(Cc2ccc(-c3cc4c(N[C@H](C)c5ccccc5)ncnc4[nH]3)cc2)CC1", "percent reduction in TR-FRET probe signal": "12.6 ± 16"},
      {"smiles": "O=C(Nc1c[nH]nc1-c1nc2cc(CN3CCOCC3)ccc2[nH]1)NC1CC1", "percent reduction in TR-FRET probe signal": "52 ± 14"},
      {"smiles": "COc1ccc(C(=O)Nc2sc3c(c2C(N)=O)CCCC3)cc1OC", "percent reduction in TR-FRET probe signal": "1.85 ± 1.5"},
      {"smiles": "Cc1ccc(Nc2nccc(N(C)c3ccc4c(C)n(C)nc4c3)n2)cc1S(N)(=O)=O", "note": "[Pazopanib]", "percent reduction in TR-FRET probe signal": "7.95 ± 16"},
      {"smiles": "COc1ccc(S(=O)(=O)N(C(C)=O)c2ccccc2/C=C/c2cc[n+]([O-])cc2)cc1", "percent reduction in TR-FRET probe signal": "-0.117 ± 12"},
      {"smiles": "Cc1ccc(NC(=O)c2ccc(CN3CCN(C)CC3)cc2)cc1Nc1nc(-c2cccnc2)cs1", "note": "[Masitinib (AB1010)]", "percent reduction in TR-FRET probe signal": "-4.2 ± 7"},
      {"smiles": "CS(=O)(=O)N1CCN(Cc2cc3nc(-c4cccc5[nH]ncc45)nc(N4CCOCC4)c3s2)CC1", "percent reduction in TR-FRET probe signal": "4.23 ± 8.1"},
      {"smiles": "O=C1N=C(NCc2cccs2)S/C1=C\\c1ccc2ncccc2c1", "percent reduction in TR-FRET probe signal": "8.12 ± 4.7"},
      {"smiles": "CCNC(=O)Nc1ccc(-c2nc3c(c(N4CCOC[C@@H]4C)n2)CCN(C2COC2)C3)cc1", "percent reduction in TR-FRET probe signal": "13.6 ± 12"},
      {"smiles": "Cc1nc2c(-c3cnc(N)nc3)nc(N3CCOCC3)nc2n1C(C)C", "percent reduction in TR-FRET probe signal": "-5.76 ± 8.3"},
      {"smiles": "CO[C@@H](C)Cn1c(=O)n(C)c2cnc3ccc(-c4cncc(C(C)(C)O)c4)cc3c21", "percent reduction in TR-FRET probe signal": "3.02 ± 4.9"},
      {"smiles": "C=CC(=O)N1CCCC(n2nc(-c3ccc(Oc4ccccc4)cc3)c3c(N)ncnc32)C1", "note": "(stereo not drawn)", "percent reduction in TR-FRET probe signal": "4.46 ± 4.9"},
      {"smiles": "Oc1cccc(-c2nc(N3CCOCC3)c3oc4ncccc4c3n2)c1", "percent reduction in TR-FRET probe signal": "-5.8 ± 6.4"},
      {"smiles": "S=C(NCc1ccc2c(c1)OCO2)N1CCN(c2ncnc3c2oc2ccccc23)CC1", "note": "[Amuvatinib (MP-470)]", "percent reduction in TR-FRET probe signal": "3.8 ± 9.9"},
      {"smiles": "Oc1ccc(Nc2nc(-c3ccc(Cl)cc3)cs2)cc1", "percent reduction in TR-FRET probe signal": "-4.54 ± 4.1"},
      {"smiles": "COc1cc(OC)c(/C=C/S(=O)(=O)Cc2ccc(OC)c(NCC(=O)[O-])c2)c(OC)c1.[Na+]", "percent reduction in TR-FRET probe signal": "-3.78 ± 11"},
      {"smiles": "O=C1c2ccccc2-c2n[nH]c3cccc1c23", "percent reduction in TR-FRET probe signal": "-3.83 ± 17"},
      {"smiles": "CNC(=O)CN1CCC(Oc2cc3c(Nc4cccc(Cl)c4F)ncnc3cc2OC)CC1", "note": "[Sapitinib (AZD8931)]", "percent reduction in TR-FRET probe signal": "-5.78 ± 5.4"},
      {"smiles": "O=C(Nc1ccc(-c2ccnc(Nc3ccc(N4CCOCC4)cc3)n2)cc1)[C@@H]1CCCN1", "percent reduction in TR-FRET probe signal": "6.52 ± 10"},
      {"smiles": "COCCOc1cnc2ccn([C@H](C)c3nnc4c(F)cc(-c5cnn(C)c5)cn34)c(=O)c2c1", "percent reduction in TR-FRET probe signal": "5.44 ± 17"},
      {"smiles": "CC[C@H](CO)Nc1nc(NCc2ccccc2)c2ncn(C(C)C)c2n1", "note": "[Roscovitine (Seliciclib,CYC202)]", "percent reduction in TR-FRET probe signal": "-4.47 ± 5.4"}
    ]}
  ]
}
